# Reference: PubChem BioAssay (NCI)
# Compounds without any hit were thinned out: in the full panel of roughly 83,000, 20% have a hit.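 Single-concentration screen, 48 h exposure, 96-well plates. Endpoint: percent growth. Below 10 = active.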 Unmarked numbers belong to inactive results. Calls of active or inactive are those of the source.
# What was measured:
# Assay in all cases: NCI-60 one-dose screen, 48 h (100 = growth as untreated, 0 = no growth, -100 = all killed)
# Conditions in all cases: 10 µM unless noted
# [1] = test system: NCI-H23 lung
# [2] = test system: NCI-H226 lung
# [3] = test system: NCI-H322M lung
# [4] = test system: HOP-62 NSCLC
# [5] = test system: NCI-H460 lung
# [6] = test system: HOP-92 NSCLC
# [7] = test system: NCI-H522 lung
# [8] = test system: A549/ATCC NSCLC
# [9] = test system: 786-0 renal
# [10] = test system: COLO 205 colon
SMILES,growth [1],growth [2],growth [3],growth [4],growth [5],growth [6],growth [7],growth [8],growth [9],growth [10]
Cc1cc(=O)n(C(=S)Nc2ccc(Cl)cc2)c2cc(O)ccc12,85.6%,80.5%,97.7%,84.1%,110%,84.6%,94.9%,106%,109%,103%
COc1ccc(-c2cc(-c3cccnc3)nc3sc4c(N)c(C(C)=O)c(-c5ccccc5)nc4c23)cc1OC,66.7%,94.3%,90.5%,76.5%,78%,61.9%,56.6%,69%,68.9%,94.8%
CSc1nc(-c2ccco2)c(C#N)c(=O)n1C,66.1%,101%,89.6%,89.5%,105%,91.6%,100%,100%,104%,97.2%
Cc1sc2nc(NCCN)[nH]c(=O)c2c1C,91%,84.8%,83.7%,99.8%,101%,87.7%,102%,101%,84.2%,77%
Nc1c(Br)cc2c(c1Br)Cc1cc([N+](=O)[O-])ccc1-2,81.3%,69%,98.4%,90.3%,83.2%,84.8%,97%,86.8%,109%,109%
Cc1cccc(N2C(=O)/C(=C/C(Cl)=C/c3ccc([N+](=O)[O-])cc3)SC2=S)c1C,10.4%,-38.1% (active),82.2%,17.2%,21%,-28.1% (active),-29.3% (active),22.6%,1.63% (active),-31.9% (active)
CCCCCCCCCCCCCCCCCCOc1ccccc1CC(=O)NCC[N+](C)(C)C,51.6%,61.6%,66.9%,5.94% (active),22.5%,-5.43% (active),7.44% (active),40.8%,16.2%,-85.2% (active)
C/C(Cc1ccc(Cl)cc1)=C(\c1ccc(OCCN2CCCCCC2)cc1)c1ccc(OC(=O)c2ccccc2)cc1,46.8%,86.2%,70%,81%,3.3% (active),-4.45% (active),62.4%,54.3%,12%,44.7%
COc1ccc(CN2C(=O)OC(C)(COC(C)=O)C2=O)cc1 (stereo not given),108%,98.1%,99%,106%,111%,100%,91.4%,94.5%,106%,119%
COc1ccc(-c2cc(-c3cc(OC)ccc3OC)nc(SCC(C)=O)c2C#N)cc1,76.1%,83.4%,97.6%,75.5%,78.8%,38.2%,54.9%,49.4%,75%,78.2%
Nc1ccc(-c2ccncc2)cc1NC(=O)N1CCCC1,102%,98.1%,92%,86.5%,100%,104%,57.4%,87.7%,96.8%,105%
O=S(=O)(Nc1ccc2ccccc2c1)c1ccc(-c2cnc(C3CC3)o2)cc1,41.1%,62.1%,48.7%,31.6%,15.2%,54.2%,-0.255% (active),37.6%,42.7%,1.46% (active)
COc1cc2ncnc(Nc3ccc(S(=O)(=O)Nc4nccs4)cc3)c2cc1OCCCN1CCCC1,99.8%,105%,103%,103%,107%,119%,94.1%,102%,105%,113%
COc1ccccc1/C=C/C(=O)Nc1ccc(F)cc1,88.2%,98%,104%,88.7%,102%,86.8%,72.4%,92.9%,97.7%,101%
Cc1ccc(-c2csc(NC(=O)CSc3nc(N)cc(N)n3)n2)cc1,42.7%,96.3%,87%,50.9%,78.6%,89.3%,54.6%,62.7%,72.2%,50.8%
COC1C(O)CC(OC2CC(OC3CC(O[C@@H]4C(=O)c5c(cc6cc(OC7CC(OC8CC(O)C(O)C(C)O8)C(O)C(C)O7)c(C)c(O)c6c5O)CC4[C@H](OC)C(=O)C(C)=O)OC(C)C3O)OC(C)C2O)OC1C (stereo not given in full),-23.8% (active),-10.8% (active),-8.5% (active),-20.1% (active),8.4% (active),-6.32% (active),-35.4% (active),1.9% (active),4.33% (active),-47.6% (active)
CCOC(=O)C1=C(CC(O)c2ccc(OC)cc2OC)NC(=O)NC1c1ccccc1 (stereo not given),103%,100%,104%,97.8%,113%,82.5%,98.5%,107%,102%,126%
O=C(Nc1cccnc1Nc1ccc(Cl)cc1)c1cn(Cc2cccc(Oc3ccccc3)c2)nn1,63%,55.9%,68.7%,61.1%,35.2%,53%,44.6%,42.4%,52.2%,73.6%
CN(C)CCCn1c2c(c3ccncc3c1=O)C(=O)c1ccccc1-2,-23.1% (active),-53.1% (active),21.2%,-11.4% (active),-9.77% (active),-18.1% (active),-22.5% (active),30.2%,5.98% (active),10.6%
Cn1cc(-c2nonc2-c2c[nH]c3ccccc23)c2cc(Br)ccc21,52.9%,75.5%,53.2%,25.2%,14.9%,63.4%,7.04% (active),27.9%,50.6%,15%
CS(=O)(=O)Nc1cc(-c2ccc3ncnc(Nc4ccc(F)c(Cl)c4)c3c2)ccc1Cl,48.9%,70.1%,24.7%,64.7%,44.7%,-6.71% (active),19%,31.6%,50.3%,58.7%
c1ccc(-c2nc3ccccc3[nH]2)c(OCCCCCOc2ccccc2-c2nc3ccccc3[nH]2)c1,80.1%,85.2%,103%,124%,59.6%,-21.4% (active),66.1%,8.77% (active),93%,112%
c1ccc(-c2ccc3c(c2)C2(CCNCC2)CN3)cc1,86.3%,95.9%,102%,95.2%,95.8%,86.1%,88.3%,112%,95.1%,103%
O=S(Nc1ccccc1)c1ccc(Cl)cc1 (stereo not given),105%,99.9%,104%,92%,95.1%,103%,82.8%,78.9%,103%,102%
CS(=O)(=O)Nc1cc(-c2ccc3ncnc(Nc4ccc5c(cnn5Cc5ccccc5F)c4)c3c2)cnc1Cl,41.8%,66.7%,62%,40.3%,59.4%,-21.4% (active),34.3%,71.3%,53.1%,59.4%
Nc1[nH]nc2nc(-c3ccccc3)n3c4ccccc4nc3c12,99.9%,95.6%,93%,95.7%,93%,122%,82.7%,101%,106%,112%
CCOC(=O)C/C(=N\Nc1cc(=O)[nH]c2ccc(C)cc12)C(=O)OCC,103%,93.3%,98%,107%,104%,79.8%,99.4%,107%,109%,124%
